Laboratory results taken from PubChem BioAssay (NCATS).
Records with an inconclusive call do not appear. This is one part of the list. Calls of active or inactive are those of the source. Unless noted, calls come from the whole dose curve; as a rule, active = well fitted curve in the direction sought with a large enough effect; inconclusive = small, poorly fitted or top-dose-only effect, or another doubt; inactive = no such curve, though single readings can be large; an effect the other way counts as inactive or inconclusive.

Assays:
[1] = target: Lysosomal acid glucosylceramidase (Homo sapiens) (UniProt P04062); assay: Glucocerebrosidase-p2 (AID 348; in the data active = potency below about 10 µM; note: potency is the fitted concentration of half-maximal effect); settings: purified GBA, blue fluorogenic substrate, 40 min
Lysosomal acid glucosylceramidase (Homo sapiens), sequence (P04062 whole entry, looked up): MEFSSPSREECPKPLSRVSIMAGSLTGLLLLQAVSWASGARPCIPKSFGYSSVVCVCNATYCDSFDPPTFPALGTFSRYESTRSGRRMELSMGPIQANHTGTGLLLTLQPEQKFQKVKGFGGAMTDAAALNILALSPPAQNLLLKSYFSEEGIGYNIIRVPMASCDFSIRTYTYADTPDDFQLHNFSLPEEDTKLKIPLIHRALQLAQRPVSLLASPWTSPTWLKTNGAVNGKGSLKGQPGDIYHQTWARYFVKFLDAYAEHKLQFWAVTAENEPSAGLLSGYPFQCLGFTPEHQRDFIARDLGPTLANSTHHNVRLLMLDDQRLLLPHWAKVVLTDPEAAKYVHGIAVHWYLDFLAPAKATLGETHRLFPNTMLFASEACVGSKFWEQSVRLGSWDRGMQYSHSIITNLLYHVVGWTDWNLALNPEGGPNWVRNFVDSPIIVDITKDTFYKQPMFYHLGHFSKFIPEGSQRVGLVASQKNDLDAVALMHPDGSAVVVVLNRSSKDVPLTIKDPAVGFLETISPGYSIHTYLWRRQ
Procedure, shortened: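 Normal human glucocerebrosidase (0.2 nM) with blue fluorogenic substrate (80 uM final) in citrate/phosphate pH 5.9 with 10mM sodium taurocholate, 0.01% tween-20; 40 min RT, NaOH/glycine stop; fluorescence Ex 365/Em 440; AC50 from a titration from 0.6 nM upwards.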

[2] = AP1 Signaling Pathway (AID 357; active = well fitted curve in either direction with a large enough effect, not every such curve was filed as active;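 note: ME-180 reporter cells stimulated with EGF at its EC50 level; % is set by controls: 0 for no effect and ±100 for the full control effect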); settings: ME-180 (cervical carcinoma) AP-1-bla reporter, EGF-induced, beta-lactamase ratio, 5 h; at 7.69 µM (top of the series) unless noted
Procedure, shortened: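 AP-1-bla ME-180 cells, Opti-MEM + 0.5% dialyzed FBS, plated overnight 37 °C. Cpd titration + EC50 EGF, 5 h 37 °C. CCF4 2.5 h RT; ex 405, em 460/530 ratio → %activity, AC50.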

[3] = target: Cytochrome P450 1A2 (Homo sapiens) (UniProt P05177); assay: p450-cyp1a2 (AID 410; calls by dose curve; note: potency is the fitted concentration of half-maximal effect)
Cytochrome P450 1A2 (Homo sapiens), sequence (P05177 whole entry, looked up): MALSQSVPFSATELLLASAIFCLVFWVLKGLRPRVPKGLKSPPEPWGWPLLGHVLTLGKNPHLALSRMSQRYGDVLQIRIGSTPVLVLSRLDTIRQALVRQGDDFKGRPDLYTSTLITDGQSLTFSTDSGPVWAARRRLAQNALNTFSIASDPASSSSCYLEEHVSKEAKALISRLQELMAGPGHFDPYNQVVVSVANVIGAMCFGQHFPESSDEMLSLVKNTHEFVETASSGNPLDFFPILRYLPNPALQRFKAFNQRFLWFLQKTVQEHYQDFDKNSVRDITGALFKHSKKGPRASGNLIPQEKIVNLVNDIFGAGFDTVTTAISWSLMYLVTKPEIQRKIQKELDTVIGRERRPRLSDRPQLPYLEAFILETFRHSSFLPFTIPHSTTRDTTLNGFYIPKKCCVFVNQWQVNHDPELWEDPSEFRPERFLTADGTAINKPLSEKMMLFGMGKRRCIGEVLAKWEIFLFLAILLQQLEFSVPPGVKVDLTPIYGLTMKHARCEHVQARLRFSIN
Procedure, shortened: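 20nM CYP1A2, 100uM Luciferin-ME (=Km), 100mM KPO4; cpd 10 min RT; +NADPH regen, 60 min RT; stop/detect 20 min; luminescence. Normalized to furafylline 57 uM = full inhibition.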

[4] = Stat Signaling Pathway (AID 446; active = well fitted curve in either direction with a large enough effect, not every such curve was filed as active;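 note: ME-180 cervical cancer cells given 40 pM IL-6 alongside compound; SIE-controlled beta-lactamase reporter measured as 460/530 nm FRET emission ratio; % is set by controls: 0 for no effect and ±100 for the full control effect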)
Procedure, shortened: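 Emission at 460 and 530 nm (excitation 405 nm) reports SIE-controlled beta-lactamase in ME-180 cells. Cells received compound with 40 pM IL-6 for 5 hrs at 37 C; data scaled between 300 pM IL-6 and 125 nM JAK-inhibitor controls.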

[5] = target: Glucocorticoid receptor (Homo sapiens) (UniProt P04150); assay: GR-GFP Redistribution (AID 450;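 active = compounds whose dose series gives a full or clear partial fitted curve of increased nuclear translocation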; note: potency is the fitted concentration of half-maximal effect); settings: U2OS GR-GFP nuclear translocation, laser cytometry, 2 h
Glucocorticoid receptor (Homo sapiens), sequence (P04150 whole entry, looked up, the tested form may be a part): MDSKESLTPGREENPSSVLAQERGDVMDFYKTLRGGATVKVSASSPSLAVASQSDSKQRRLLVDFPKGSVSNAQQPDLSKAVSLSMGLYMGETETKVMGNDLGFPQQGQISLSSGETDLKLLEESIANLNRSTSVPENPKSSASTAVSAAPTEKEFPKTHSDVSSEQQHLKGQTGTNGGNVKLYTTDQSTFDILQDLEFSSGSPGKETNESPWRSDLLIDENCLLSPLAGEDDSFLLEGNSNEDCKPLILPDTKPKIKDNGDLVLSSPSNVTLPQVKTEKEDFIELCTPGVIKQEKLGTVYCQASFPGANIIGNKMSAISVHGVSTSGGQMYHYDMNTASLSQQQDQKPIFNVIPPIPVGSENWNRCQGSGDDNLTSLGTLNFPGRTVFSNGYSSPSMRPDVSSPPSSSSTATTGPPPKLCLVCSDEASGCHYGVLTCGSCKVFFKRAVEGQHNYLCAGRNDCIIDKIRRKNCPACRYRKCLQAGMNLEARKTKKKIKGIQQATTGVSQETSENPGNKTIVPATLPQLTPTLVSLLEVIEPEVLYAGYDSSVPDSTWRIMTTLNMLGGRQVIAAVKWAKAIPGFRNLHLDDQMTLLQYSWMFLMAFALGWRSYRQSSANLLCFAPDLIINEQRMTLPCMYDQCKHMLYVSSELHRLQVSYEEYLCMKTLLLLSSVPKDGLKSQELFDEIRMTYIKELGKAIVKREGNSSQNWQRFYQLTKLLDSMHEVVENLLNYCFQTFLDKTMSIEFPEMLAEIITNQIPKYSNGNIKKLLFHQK

[6] = target: Glucocorticoid receptor (Homo sapiens) (UniProt P04150); assay: GR-EFC Redistribution (AID 451; calls by dose curve; note: potency is the fitted concentration of half-maximal effect); settings: CHO-K1 GR-EFC translocation, beta-gal luminescence, 2 h
Procedure, shortened: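 CHO-K1 cells expressing nuclear EA and GR-ED fragments of b-gal; compounds titrated up to 46 uM final, 2 h at 37 C. GR nuclear translocation read as complemented b-gal luminescence after 1 h RT detection.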

[7] = target: Mitogen-activated protein kinase 10 (Mus musculus) (UniProt Q61831); assay: JNK3 AlphaScreen Assay (AID 530; active = well fitted curve in either direction with a large enough effect, not every such curve was filed as active;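 note: kinase came from lysate of stimulated human HepG2 cells; signal reports phosphorylation of biotinylated GST-cJun 1-79 at Ser73 with 10 µM ATP; % is set by controls: 0 for no effect and ±100 for the full control effect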)
Procedure, shortened: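 HepG2 lysate (IL-1b/TNFa pre-activated) + biotin-GST-cJun 1-79 + anti-pSer73 cJun; cpd titration, 15 min RT; ATP 10 uM start; Tris pH 7.6, MgCl2, DTT, vanadate; beads in EDTA buffer; AlphaScreen.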

[8] = target: 3',5'-cyclic-AMP phosphodiesterase 4B (Homo sapiens) (UniProt Q07343); assay: qHTS Assay for Inhibitors of PDE-IV (AID 607; active = well fitted activation curve with a large enough effect in the main read-out, with a control signal flat, not every such curve was filed as active; note: % of control where 0% means no effect)
3',5'-cyclic-AMP phosphodiesterase 4B (Homo sapiens), sequence (Q07343 whole entry, looked up): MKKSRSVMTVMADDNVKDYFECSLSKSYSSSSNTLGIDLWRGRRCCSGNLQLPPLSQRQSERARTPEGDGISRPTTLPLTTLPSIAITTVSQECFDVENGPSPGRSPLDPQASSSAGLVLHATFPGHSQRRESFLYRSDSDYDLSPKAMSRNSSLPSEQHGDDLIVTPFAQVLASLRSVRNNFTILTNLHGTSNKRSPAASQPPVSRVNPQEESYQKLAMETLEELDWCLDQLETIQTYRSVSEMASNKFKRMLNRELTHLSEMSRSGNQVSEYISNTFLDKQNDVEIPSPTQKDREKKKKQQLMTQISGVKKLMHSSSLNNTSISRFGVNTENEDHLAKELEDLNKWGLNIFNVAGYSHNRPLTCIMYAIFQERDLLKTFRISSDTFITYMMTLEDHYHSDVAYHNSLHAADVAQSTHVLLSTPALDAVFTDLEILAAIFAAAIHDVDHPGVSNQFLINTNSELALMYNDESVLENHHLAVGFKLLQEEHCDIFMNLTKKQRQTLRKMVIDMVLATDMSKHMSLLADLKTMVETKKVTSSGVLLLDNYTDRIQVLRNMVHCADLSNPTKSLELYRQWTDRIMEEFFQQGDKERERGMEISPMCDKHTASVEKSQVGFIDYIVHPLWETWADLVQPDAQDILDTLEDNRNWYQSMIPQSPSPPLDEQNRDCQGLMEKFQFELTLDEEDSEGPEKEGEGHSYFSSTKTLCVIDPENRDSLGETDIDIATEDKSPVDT
Procedure, shortened: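 The readout is membrane depolarisation from a cAMP-sensing CNG channel, detected with a potential dye at ex 535/em 590. Cells were HEK293-derived (endogenous PDE-IV) at 1000 cells/well, titrated up to 22.9 uM final.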

[9] = target: Cytochrome P450 2C9 (Homo sapiens) (UniProt P11712); assay: qHTS Assay for Inhibitors and Substrates of Cytochrome P450 2C9 (AID 883); note: potency is the fitted concentration of half-maximal effect; nearly all actives have a fitted effect of over 60% in size
Procedure, shortened: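 Signal: luciferase luminescence reporting luciferin produced by CYP2C9. Conditions: 10nM enzyme, Luciferin-H 100uM at KM, 25mM KPO4, 37C, 60 min NADPH-driven reaction. Reference: 57uM sulphaphenazole as 100% inhibition.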

[10] = target: Cytochrome P450 3A4 (Homo sapiens) (UniProt P08684); assay: qHTS Assay for Inhibitors and Substrates of Cytochrome P450 3A4 (AID 884); note: potency is the fitted concentration of half-maximal effect; nearly all actives have a fitted effect of over 50% in size
Cytochrome P450 3A4 (Homo sapiens), sequence (P08684 whole entry, looked up): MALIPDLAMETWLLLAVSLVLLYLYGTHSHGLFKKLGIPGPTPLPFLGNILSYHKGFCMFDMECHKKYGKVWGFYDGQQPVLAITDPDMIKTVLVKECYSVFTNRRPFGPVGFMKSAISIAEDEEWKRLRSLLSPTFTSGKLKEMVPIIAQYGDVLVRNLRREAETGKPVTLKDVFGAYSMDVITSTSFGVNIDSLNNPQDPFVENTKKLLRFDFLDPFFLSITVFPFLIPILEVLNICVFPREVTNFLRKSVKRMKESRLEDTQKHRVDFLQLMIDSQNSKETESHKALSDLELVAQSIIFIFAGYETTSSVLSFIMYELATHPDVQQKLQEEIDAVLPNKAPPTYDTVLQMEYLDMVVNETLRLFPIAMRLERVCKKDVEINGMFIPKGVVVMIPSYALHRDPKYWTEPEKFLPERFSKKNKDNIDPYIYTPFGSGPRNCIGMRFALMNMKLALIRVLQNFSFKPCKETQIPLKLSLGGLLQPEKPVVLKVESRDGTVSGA
Procedure, shortened: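 Luminescent readout of luciferin produced by CYP3A4 (20 nM) dealkylation of Luciferin-PPXE, 25 uM (its KM). NADPH-driven reaction ran 60 min at RT after 10 min compound preincubation; data scaled to 57 uM ketoconazole as 100% inhibition.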

[11] = target: Cytochrome P450 3A4 (Homo sapiens) (UniProt P08684); assay: qHTS Assay for Activators of Cytochrome P450 3A4 (AID 885); note: nearly all actives have a fitted effect of over 65% in size
Procedure, shortened: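 Activators are scored by enhanced luminescence from CYP3A4 conversion of luciferin-PPXE (25uM, equal to KM) to luciferin, after 60 min at RT with an NADPH-regenerating system.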

[12] = target: Cytochrome P450 2C19 (Homo sapiens) (UniProt P33261); assay: qHTS Assay for Inhibitors and Substrates of Cytochrome P450 2C19 (AID 899); note: potency is the fitted concentration of half-maximal effect; nearly all actives have a fitted effect of over 60% in size
Procedure, shortened: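 Signal comes from luciferase acting on luciferin released by CYP2C19-mediated hydroxylation of Luciferin-H EGE, 10uM (KM). Assay mix: 5nM enzyme, 50mM KPO4; 60 min at 37C with NADPH regeneration. Data normalized against 57uM ketoconazole.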

[13] = target: Rap guanine nucleotide exchange factor 3 (Homo sapiens) (UniProt O95398); assay: Confirmatory qHTS for antagonist of cAMP-regulated guanine nucleotide exchange factor 3 (EPAC1) (AID 1645880); settings: EPAC1 Rap1B-BODIPY-GDP exchange, fluorescence; activity, negative = inhibition: at 115 µM (top of the series); note: nearly all actives have a fitted effect of over 55% in size; note: potency is the fitted concentration of half-maximal effect;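 for activity, negative = inhibition: plate controls were DMSO only for no effect and full effect of the ATA control for full effect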
Rap guanine nucleotide exchange factor 3 (Homo sapiens), sequence (O95398 whole entry, looked up): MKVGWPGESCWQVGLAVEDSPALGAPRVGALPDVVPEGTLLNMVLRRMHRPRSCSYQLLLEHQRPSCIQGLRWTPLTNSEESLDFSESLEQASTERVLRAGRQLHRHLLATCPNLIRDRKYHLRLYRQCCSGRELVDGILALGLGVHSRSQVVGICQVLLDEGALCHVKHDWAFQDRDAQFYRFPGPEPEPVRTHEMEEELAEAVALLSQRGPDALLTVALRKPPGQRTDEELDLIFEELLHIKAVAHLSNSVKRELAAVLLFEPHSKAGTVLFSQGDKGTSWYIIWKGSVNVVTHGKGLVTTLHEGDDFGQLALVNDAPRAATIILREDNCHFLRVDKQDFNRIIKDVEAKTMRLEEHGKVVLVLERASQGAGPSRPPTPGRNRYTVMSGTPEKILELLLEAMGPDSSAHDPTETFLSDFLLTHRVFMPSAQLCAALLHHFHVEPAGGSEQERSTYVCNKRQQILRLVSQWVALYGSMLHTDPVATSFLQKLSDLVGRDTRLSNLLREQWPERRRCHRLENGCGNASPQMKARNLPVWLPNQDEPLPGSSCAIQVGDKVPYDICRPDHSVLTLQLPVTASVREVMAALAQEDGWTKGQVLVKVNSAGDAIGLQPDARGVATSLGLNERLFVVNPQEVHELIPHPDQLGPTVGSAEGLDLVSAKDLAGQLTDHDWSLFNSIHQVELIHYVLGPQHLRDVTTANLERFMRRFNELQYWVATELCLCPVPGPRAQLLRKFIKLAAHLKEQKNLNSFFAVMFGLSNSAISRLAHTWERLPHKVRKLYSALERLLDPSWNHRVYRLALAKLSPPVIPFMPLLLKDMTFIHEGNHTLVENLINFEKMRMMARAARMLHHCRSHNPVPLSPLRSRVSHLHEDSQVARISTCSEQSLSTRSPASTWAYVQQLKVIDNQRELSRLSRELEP
Procedure, shortened: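 Released BODIPY-GDP fluoresces less than Rap1-bound BODIPY-GDP; the signal is followed at 480/540 nm at 5-min intervals over 30 min, after 5 min at room temperature. Reactions contain 100 nM EPAC1, 250 nM RAP1B-BODIPY-GDP and 50 uM GDP; results are normalized to ATA and DMSO.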

[14] = target: Rap guanine nucleotide exchange factor 4 (Homo sapiens) (UniProt Q8WZA2); assay: Confirmatory qHTS for antagonist of cAMP-regulated guanine nucleotide exchange factor 4 (EPAC2) (AID 1645885); note: nearly all actives have a fitted effect of over 25% in size; note: potency is the fitted concentration of half-maximal effect
Rap guanine nucleotide exchange factor 4 (Homo sapiens), sequence (Q8WZA2 whole entry, looked up): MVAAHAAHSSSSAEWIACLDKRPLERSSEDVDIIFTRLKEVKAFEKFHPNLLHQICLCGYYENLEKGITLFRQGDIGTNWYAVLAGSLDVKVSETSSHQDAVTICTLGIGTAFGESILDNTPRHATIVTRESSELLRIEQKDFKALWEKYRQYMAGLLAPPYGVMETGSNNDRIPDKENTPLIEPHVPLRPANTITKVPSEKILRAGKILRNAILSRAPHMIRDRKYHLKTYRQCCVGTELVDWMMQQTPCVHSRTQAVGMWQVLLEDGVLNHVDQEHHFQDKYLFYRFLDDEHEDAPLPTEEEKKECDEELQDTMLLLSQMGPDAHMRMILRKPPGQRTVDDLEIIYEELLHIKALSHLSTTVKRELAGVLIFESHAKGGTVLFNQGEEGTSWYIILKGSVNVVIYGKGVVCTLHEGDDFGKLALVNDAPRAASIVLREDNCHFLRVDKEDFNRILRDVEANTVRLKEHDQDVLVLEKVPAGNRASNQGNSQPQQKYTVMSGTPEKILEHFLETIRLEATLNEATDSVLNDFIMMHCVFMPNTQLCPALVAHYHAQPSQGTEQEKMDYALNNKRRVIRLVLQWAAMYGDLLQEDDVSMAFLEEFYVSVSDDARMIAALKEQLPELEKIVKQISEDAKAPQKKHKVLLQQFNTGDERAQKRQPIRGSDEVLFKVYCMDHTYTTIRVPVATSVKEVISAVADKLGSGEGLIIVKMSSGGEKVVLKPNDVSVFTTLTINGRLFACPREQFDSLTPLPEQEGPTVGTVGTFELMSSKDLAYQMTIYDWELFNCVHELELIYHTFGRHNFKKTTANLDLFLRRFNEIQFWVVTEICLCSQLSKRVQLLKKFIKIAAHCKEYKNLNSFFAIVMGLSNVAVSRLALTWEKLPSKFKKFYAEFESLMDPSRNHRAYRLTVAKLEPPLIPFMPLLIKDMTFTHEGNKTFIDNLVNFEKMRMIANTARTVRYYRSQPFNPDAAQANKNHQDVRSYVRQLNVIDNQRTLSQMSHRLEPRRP

[15] = target: Rap guanine nucleotide exchange factor 3 (Homo sapiens) (UniProt O95398); assay: Counterscreen qHTS for antagonist of cAMP-regulated guanine nucleotide exchange factor 3 (EPAC1) (AID 1645888); note: % of control where 0% means no effect
Procedure, shortened: (§1)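 Rap1B–BODIPY-GDP (250 nM) with 50 uM GDP; compounds pin-transferred to 9.74 nM–152 uM final (activator) or from 7.32 nM upwards (inhibitor). Fluorescence Ex/Em 480/540 nm read at 5 and 30 min, then after adding cAMP or buffer, at room temperature.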

[16] = target: Rap guanine nucleotide exchange factor 3 (Homo sapiens) (UniProt O95398); assay: Counterscreen qHTS for agonist of cAMP-regulated guanine nucleotide exchange factor 3 (EPAC1) (AID 1645889); note: potency is the fitted concentration of half-maximal effect; nearly all actives have a fitted effect of over 40% in size
Procedure, shortened: as §1

[17] = NFAT Signaling Pathway (AID 444; active = well fitted curve in either direction with a large enough effect, not every such curve was filed as active;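 note: carbachol stimulus at about its EC50 of 1 µM final; % is set by controls: 0 for no effect and ±100 for the full control effect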); settings: Jurkat NFAT-bla M1, carbachol, beta-lactamase ratio, 5 h; at 7.69 µM (top of the series) unless noted
Procedure, shortened: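 Jurkat cells with NFAT-driven β-lactamase reporter and co-expressed M1 receptor, stimulated with carbachol (final 1 uM, ~EC50), compound titration, 5 h at 37 °C. CCF4 loaded 1 h at RT; 460/530 nm ratio gave %activity and AC50.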

[18] = target: Flap endonuclease 1 (Homo sapiens) (UniProt P39748); assay: qHTS Assay for the Inhibitors of FEN1: Confirmatory Assay for Cherry-picked Compounds (AID 720498); settings: FEN1 flap cleavage, TAMRA/BHQ2 fluorogenic DNA substrate; note: potency is the fitted concentration of half-maximal effect; nearly all actives have a fitted effect of over 60% in size
Procedure, shortened: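 Human FEN1 (10 nM reagent) was preincubated with compounds for 15 min at room temperature, then 50 nM final double-flap DNA substrate (5'-TAMRA flap, BHQ-2 quencher strand) was added. Fluorescence (ex 525/em 598 nm) was read at 0 and 15 min.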

[19] = target: DNA polymerase kappa (Homo sapiens) (UniProt Q9UBT6); assay: qHTS for Inhibitors of Polymerase Kappa: Confirmatory Assay for Cherry-picked Compounds (AID 720501); settings: purified Pol-kappa, fluorescent strand-displacement substrate; note: potency is the fitted concentration of half-maximal effect
Procedure, shortened: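 10 nM human Pol-kappa was preincubated with compound 15 min at room temperature, then 50 nM (final) primer/template substrate with TAMRA-labeled reporter strand and BHQ-2-labeled template added. Fluorescence (Ex 525, Em 598 nm) read at 0 and 10 min.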

Clc1ccccc1NN(Cc1ccncc1)c1ccccc1Cl
inactive: Potency [1] > 11.4 µM | activity change, negative = inhibition [2] -14.2% | outcome [4] | Potency [5] > 46 µM | Potency [6] > 9.22 µM | activity change, negative = inhibition [7] 3.26% [at 11.4 µM] | Potency [8] | activity change, positive = activation [11] -76.6% [at 11.4 µM] | Potency [13] | Potency [15]
active: Potency [3] 5.01 µM | Potency [9] 1.58 µM | Potency [10] 0.251 µM | Potency [12] 1.26 µM | Potency [14] 16.9 µM

O=C1OC(c2ccccc2)(c2ccccc2)c2ccccc21
inactive: Potency [13] | activity change, negative = inhibition [15] 2.72% [at 30.8 µM]

COC(=O)c1cc2ccccc2n1S(=O)(=O)c1ccccc1
inactive: Potency [13] | Potency [15]

Cc1ccc(CNC(=O)c2cccc3c2C(=O)c2ccc(N4CCC(C)CC4)cc2S3(=O)=O)cc1
inactive: Potency [13] | Potency [14]
active: Potency [16] 11.2 µM

CC(=O)N1CCC2(CCCN(c3ccc(-c4ccccc4)cc3)C2)CC1
inactive: Potency [1] > 11.4 µM | activity change, negative = inhibition [2] -10.1% | activity change, negative = inhibition [17] -24.3% | outcome [4] | Potency [6] > 46 µM | Potency [8] | Potency [13] | Potency [14]

Cc1ccc2c(c1)N(Cc1cccc(F)c1)C(=O)C(C)O2 (stereo unspecified)
inactive: Potency [13] | Potency [15]

COc1cccc(Nc2ncc3nc(-c4cc(F)cc(F)c4)c(=O)n(CCC#N)c3n2)c1
inactive: Potency [1] > 11.4 µM | outcome [4] | Potency [5] > 9.22 µM | Potency [6] > 46 µM | Potency [7] | Potency [8] | outcome [11] | Potency [13] | Potency [14]

Cn1ccc(=Nc2ccc(NC(=O)c3ccc(N=c4ccn(C)c5ccc([N+](=O)[O-])cc45)cc3)cc2)cc1
active: Potency [18] 9.53 µM | Potency [19] 4.23 µM | Potency [13] 42.6 µM | Potency [14] 16.9 µM
inactive: Potency [15]

CN1c2ccccc2C(C)(C)C12C=Nc1c(cc(N3CCOCC3)c3ccccc13)O2 (stereo unspecified)
inactive: Potency [13] | Potency [15]

COC(=O)c1ccccc1-c1c2ccc(=N)cc-2oc2cc(N)ccc12
inactive: Potency [13] | Potency [15]

CN(C)c1ncc2nc(CCc3ccccc3)c(=O)n(-c3ccccc3)c2n1
inactive: Potency [1] > 11.4 µM | activity change, negative = inhibition [17] 12.7% | outcome [4] | Potency [5] > 9.22 µM | Potency [6] > 46 µM | Potency [7] | outcome [11] | Potency [13] | Potency [14]
active: Potency [3] 0.794 µM | Potency [10] 6.31 µM
